Among the test systems are SK-MEL-2 melanoma; EKVX NSCLC; SN12C renal; UO-31 renal; TK-10 renal; ACHN renal; A498 renal; CCRF-CEM leukemia; MOLT-4 leukemia; SR leukemia.
Holding throughout (assay): NCI-60 one-dose screen, 48 h (100 = growth as untreated, 0 = no growth, -100 = all killed)
Common to all, as to conditions: 10 µM unless noted

This is part of a sample that, as a whole, favours compounds with a hit. Of some 83,000 tested, about 20% had one in any assay.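 Single-dose data. Exposure time 48 hours. Values below 10 considered active.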 Values without a mark were called inactive. Calls of active or inactive are those of the source.

Regarding `COc1cc2nc3c(=O)n(CCN(C)C)cnn3c(=O)c2cc1OC`, the growth in the test on SK-MEL-2 melanoma is 101%; in the test with EKVX NSCLC, 95.7%; with SN12C renal, 104%; with UO-31 renal, 89.6%; with TK-10 renal, 103%; in the test on ACHN renal, 105%. The growth with A498 renal is 92.7%; with CCRF-CEM leukemia, 146%; in the test with MOLT-4 leukemia it was 104%; with SR leukemia, 105%.
For the compound `N#Cc1c(-c2ccc(F)cc2)nc(N/N=C/c2c[nH]c3ccccc23)nc1N1CCOCC1`, the growth was 53.4% in the test with SK-MEL-2 melanoma; 56.1% in the test with EKVX NSCLC; 82.2% in the test with SN12C renal; 34.5% in the test on UO-31 renal; 89.9% in the test on TK-10 renal; 43.4% in the test with ACHN renal. In addition, the growth was 25.6% in the test on A498 renal, 40.5% with CCRF-CEM leukemia, 22% in the test with MOLT-4 leukemia and 6.49% (active) in the test with SR leukemia.
Regarding `N#Cc1c(-c2ccc(F)cc2)c(C#N)c2c(C#N)c(N)nn2c1N`, the growth in the test on SK-MEL-2 melanoma was 102%; in the test with EKVX NSCLC it was 96.8%; in the test on SN12C renal it was 104%; with UO-31 renal it was 75.4%; with TK-10 renal, 86.4%; in the test on ACHN renal, 95.7%. For the same compound, the growth in the test on A498 renal is 93.7%; with CCRF-CEM leukemia, 104%; in the test on MOLT-4 leukemia, 85.9%; in the test with SR leukemia, 93.7%.
`COc1ccc(-c2nnc(N3CCN(C(=O)CN4CCN(c5ccccc5)CC4)CC3)nc2-c2ccc(OC)cc2)cc1`: the growth was 38.1% with SK-MEL-2 melanoma; 13% in the test with EKVX NSCLC; 7.79% (active) in the test on SN12C renal; 26.9% in the test on UO-31 renal; 55.3% with TK-10 renal; 26.1% with ACHN renal. The growth in the test on A498 renal is 48%; in the test on CCRF-CEM leukemia, 9.28% (active); in the test with MOLT-4 leukemia, -25.7% (active); in the test on SR leukemia it was -32.5% (active).
Consider `Nc1c(C(=O)Nc2cccc3ccccc23)sc2nc3c(cc12)CCCCCC3`, for which the growth was 5.93% (active) with SK-MEL-2 melanoma; 41.6% in the test on EKVX NSCLC; 46% with SN12C renal; 55% in the test on UO-31 renal; 55.3% in the test on TK-10 renal; 57.4% with ACHN renal. Moreover, the growth in the test on A498 renal was -4.7% (active); in the test with CCRF-CEM leukemia it was 11.2%; in the test with MOLT-4 leukemia, 21%; in the test on SR leukemia it was 19.1%.
In the case of `O=C1CC23OC(C(O)c4ccccc4N12)C1C(c2ccccc2)=NOC13` (stereo not given), the growth with SK-MEL-2 melanoma is 40.8%; in the test on EKVX NSCLC, 57.7%; with SN12C renal it was 42.9%; in the test with UO-31 renal, 45.1%; in the test with TK-10 renal, 102%; in the test on ACHN renal, 52.7%. In addition, the growth with A498 renal was 71%; in the test on CCRF-CEM leukemia, 68.3%; in the test on MOLT-4 leukemia, 37.2%; in the test with SR leukemia it was 22.2%.
On to `CCSc1nc(Cl)c(C#N)c(-c2ccc(F)cc2)n1`, for which the growth in the test with SK-MEL-2 melanoma was 102%; with EKVX NSCLC, 95.2%; in the test on SN12C renal, 95.4%; in the test with UO-31 renal, 85.8%; in the test on TK-10 renal it was 101%; with ACHN renal, 100%. The growth with A498 renal was 92.3%; with CCRF-CEM leukemia, 50.4%; in the test with MOLT-4 leukemia it was 48.4%; with SR leukemia it was 3.84% (active).
For `CCCn1cc(/C=N\N=C2\C(=O)Nc3ccc(C)cc32)c2ccccc21`, the growth is 35.1% in the test with SK-MEL-2 melanoma; 50.5% in the test on EKVX NSCLC; 49.9% with SN12C renal; 60% with UO-31 renal; 107% in the test with TK-10 renal; 55.7% in the test with ACHN renal. In addition, the growth in the test on A498 renal was 57.2%; in the test on CCRF-CEM leukemia, -0.646% (active); with MOLT-4 leukemia, -9.9% (active); in the test on SR leukemia, 11.6%.
As for `COc1ccc(/C=C/C(=O)c2ccc(NC(=O)CSc3nnc(-c4ccc(OC)c(OC)c4)n3-c3ccccc3)cc2)cc1`, the growth is 74.7% in the test with SK-MEL-2 melanoma; 66% in the test with EKVX NSCLC; 40.5% in the test on SN12C renal; -81.3% (active) with UO-31 renal; 101% with TK-10 renal; 59.9% in the test on ACHN renal. The growth is 93.5% with A498 renal, -20.9% (active) in the test with CCRF-CEM leukemia, 10.8% with MOLT-4 leukemia and -38.2% (active) with SR leukemia.
Regarding `O=C1CC23OC4ON=C(Br)C4C2C(O)c2ccccc2N13` (stereo not given), the growth with SK-MEL-2 melanoma is 89.8%; in the test with EKVX NSCLC, 92.1%; in the test with SN12C renal it was 101%; in the test on UO-31 renal, 63.4%; in the test on TK-10 renal, 132%; with ACHN renal it was 94.3%. Besides, the growth was 118% with A498 renal, 111% in the test with CCRF-CEM leukemia, 99.6% in the test with MOLT-4 leukemia and 107% in the test with SR leukemia.
For the compound `O=C1c2ccccc2C(=O)c2c1oc1c2c(=O)[nH]c2ccccc21`, the growth was 76.9% with SK-MEL-2 melanoma; 27.4% with EKVX NSCLC; 70.4% with SN12C renal; 60.4% in the test on UO-31 renal; 97.5% in the test on TK-10 renal; 65.7% in the test on ACHN renal. Further, the growth in the test with A498 renal was 104%; in the test with CCRF-CEM leukemia, 20.7%; in the test with MOLT-4 leukemia, 5.55% (active); in the test with SR leukemia, 43.8%.
For `COc1ccc2[nH]c(=O)c(/C=C/C(=O)/C=C/c3ccc(O)c(OC)c3)cc2c1`, the growth in the test on SK-MEL-2 melanoma is 78.3%; in the test with EKVX NSCLC, 59.4%; in the test on SN12C renal it was 4.69% (active); in the test on UO-31 renal, -70.8% (active); in the test with TK-10 renal, 61.1%; in the test with ACHN renal, 49.9%. For the same compound, the growth in the test with A498 renal was 89.7%; in the test with CCRF-CEM leukemia, 3.63% (active); with MOLT-4 leukemia it was 21%; with SR leukemia it was 1.27% (active).
On to `Nc1cc(N)c(S(=O)(=O)O)cc1N=Nc1cc([N+](=O)[O-])ccc1O`, for which the growth with SK-MEL-2 melanoma was 98.1%; with EKVX NSCLC, 103%; in the test on SN12C renal, 100%; in the test on UO-31 renal it was 89.4%; in the test with TK-10 renal, 102%; in the test on ACHN renal, 109%. For the same compound, the growth is 103% in the test with A498 renal, 93.9% in the test on CCRF-CEM leukemia, 90.5% with MOLT-4 leukemia and 90.3% in the test with SR leukemia.
With `O=C(NC[C@H](O)CN1CCc2ccccc2C1)c1cc(NC2COC2)ncn1`, the growth in the test with SK-MEL-2 melanoma was 94.4%; in the test with EKVX NSCLC it was 111%; in the test with SN12C renal it was 95.5%; in the test with UO-31 renal, 78.2%; with TK-10 renal it was 96.4%; in the test with ACHN renal, 95.9%. In addition, the growth is 116% in the test with A498 renal, 98.3% in the test with CCRF-CEM leukemia, 88% in the test with MOLT-4 leukemia and 97.2% in the test on SR leukemia.

These data come from PubChem BioAssay (NCI).
